Laboratory results as given in PubChem BioAssay (EPA / NIEHS).
Inconclusive results are not listed. Activity calls are given as the source filed them. The calls were made as follows, unless noted: active = hit-call score of the fitted dose curve at least 0.9, where 1 is the maximum; inactive = score below 0.9.

Key:
[1] = target: Glucocorticoid receptor (Homo sapiens) (UniProt P04150); test: ATG_GR_TRANS: Attagene TRANS-FACTORIAL HepG2 Assay for human Glucocorticoid Receptor (GR) (AID 2282978; active = hit-call score of the fitted dose curve at least 0.9, where 1 is the maximum;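 also: activators score as hits since higher reporter transcript over DMSO is fitted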); conditions: HepG2 Attagene TRANS GR reporter, mRNA transcription
Sequence of Glucocorticoid receptor (Homo sapiens) (P04150 whole entry, looked up, the tested form may be a part): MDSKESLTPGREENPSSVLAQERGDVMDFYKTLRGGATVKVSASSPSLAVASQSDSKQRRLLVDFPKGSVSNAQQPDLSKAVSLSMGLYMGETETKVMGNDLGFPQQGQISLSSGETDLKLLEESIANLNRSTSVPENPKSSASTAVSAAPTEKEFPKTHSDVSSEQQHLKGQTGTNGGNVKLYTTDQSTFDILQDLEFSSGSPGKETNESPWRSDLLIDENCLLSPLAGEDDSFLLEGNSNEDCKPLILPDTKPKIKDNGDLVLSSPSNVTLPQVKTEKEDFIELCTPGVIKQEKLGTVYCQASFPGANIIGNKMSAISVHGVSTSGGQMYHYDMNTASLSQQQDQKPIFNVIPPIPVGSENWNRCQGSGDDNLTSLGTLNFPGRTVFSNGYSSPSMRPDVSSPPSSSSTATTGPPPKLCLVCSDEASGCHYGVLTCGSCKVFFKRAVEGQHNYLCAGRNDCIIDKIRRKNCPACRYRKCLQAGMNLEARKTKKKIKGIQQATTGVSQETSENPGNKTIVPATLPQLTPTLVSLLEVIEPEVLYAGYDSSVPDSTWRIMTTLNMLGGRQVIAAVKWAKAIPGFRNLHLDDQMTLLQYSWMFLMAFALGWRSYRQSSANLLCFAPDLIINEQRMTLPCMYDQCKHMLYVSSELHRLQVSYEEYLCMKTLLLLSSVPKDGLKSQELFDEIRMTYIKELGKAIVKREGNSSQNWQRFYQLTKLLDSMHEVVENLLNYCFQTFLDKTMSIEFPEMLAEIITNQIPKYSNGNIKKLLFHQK
In short: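 Measurement of GAL4-UAS-driven reporter mRNA in human HepG2 liver cells 24 h post-dosing, using RT-PCR with fluorescent labelling and capillary electrophoresis; the transfected constructs report exogenous NR-GAL4 chimera activity, fitted upward against DMSO.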

[2] = target: Oxysterols receptor LXR-alpha (Homo sapiens) (UniProt Q13133); test: ATG_LXRa_TRANS: Attagene TRANS-FACTORIAL HepG2 Assay for human Liver X Receptor alpha (LXRa) (AID 2282980; active = hit-call score of the fitted dose curve at least 0.9, where 1 is the maximum); conditions: HepG2 Attagene TRANS reporter, LXRa transactivation
Sequence of Oxysterols receptor LXR-alpha (Homo sapiens) (Q13133 whole entry, looked up, the tested form may be a part): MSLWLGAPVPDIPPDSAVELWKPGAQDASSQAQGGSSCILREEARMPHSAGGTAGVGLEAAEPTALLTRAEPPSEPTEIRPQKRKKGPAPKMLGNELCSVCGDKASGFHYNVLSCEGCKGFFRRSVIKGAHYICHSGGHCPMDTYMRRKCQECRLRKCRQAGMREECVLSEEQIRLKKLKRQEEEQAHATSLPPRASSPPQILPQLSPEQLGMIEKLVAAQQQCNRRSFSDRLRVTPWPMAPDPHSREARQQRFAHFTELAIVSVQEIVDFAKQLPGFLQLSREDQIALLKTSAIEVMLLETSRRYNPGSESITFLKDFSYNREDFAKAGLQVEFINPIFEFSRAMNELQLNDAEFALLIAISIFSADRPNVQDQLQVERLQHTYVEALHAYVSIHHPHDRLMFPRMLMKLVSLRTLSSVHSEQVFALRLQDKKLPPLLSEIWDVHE
In short: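 Read-out: reporter transcript levels by RT-PCR plus capillary electrophoresis, fluorescence intensity. Transiently transfected HepG2, exogenous NR-GAL4 chimera, GAL4-UAS reporters; 24 h compound exposure. Activity = increase over DMSO negative control.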

[3] = ATG_M_06_TRANS: Attagene TRANS-FACTORIAL HepG2 Assay for M06 Transcription Factor (Internal Marker) (AID 2282983; active = hit-call score of the fitted dose curve at least 0.9, where 1 is the maximum); conditions: HepG2 Attagene TRANS M06 internal marker reporter
In short: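 After a 24 h chemical treatment of transfected HepG2, RNA underwent DNase I treatment, reverse transcription and reporter-specific PCR; labelled, HpaI-digested products were sized by capillary electrophoresis. Signal increase relative to DMSO defined activity.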

[4] = target: Transcriptional activator Myb (Homo sapiens) (UniProt P10242); test: ATG_Myb_CIS: Attagene CIS-FACTORIAL HepG2 Assay for human Myeloblastosis (Myb) Proto-Oncogene Transcription Factor (AID 2282986); conditions: HepG2 Attagene CIS-FACTORIAL Myb reporter transcription; actives raise or lower the signal
Sequence of Transcriptional activator Myb (Homo sapiens) (P10242 whole entry, looked up): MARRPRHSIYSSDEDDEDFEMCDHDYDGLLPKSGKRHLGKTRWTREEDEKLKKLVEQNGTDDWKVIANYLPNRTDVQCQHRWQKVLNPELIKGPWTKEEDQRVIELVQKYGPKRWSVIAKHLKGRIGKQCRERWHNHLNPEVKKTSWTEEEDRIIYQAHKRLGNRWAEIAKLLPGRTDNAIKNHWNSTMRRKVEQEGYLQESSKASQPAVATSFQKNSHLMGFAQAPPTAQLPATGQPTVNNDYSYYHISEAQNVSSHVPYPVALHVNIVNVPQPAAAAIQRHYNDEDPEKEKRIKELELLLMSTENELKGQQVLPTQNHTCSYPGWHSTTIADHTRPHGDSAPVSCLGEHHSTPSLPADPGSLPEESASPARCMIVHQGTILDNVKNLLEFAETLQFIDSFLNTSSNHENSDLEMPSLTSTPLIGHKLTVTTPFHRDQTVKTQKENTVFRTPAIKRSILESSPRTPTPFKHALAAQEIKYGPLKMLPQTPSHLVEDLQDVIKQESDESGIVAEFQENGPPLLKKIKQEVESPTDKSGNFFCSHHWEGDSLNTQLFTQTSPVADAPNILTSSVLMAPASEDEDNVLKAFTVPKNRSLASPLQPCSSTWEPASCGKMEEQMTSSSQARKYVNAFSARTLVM
In short: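 Fluorescence signals from capillary electrophoresis of RT-PCR-amplified reporter cDNA give the read-out. Cells: HepG2 transfected with multiple cis-regulated reporter units. Exposure lasts 24 hours; DMSO defines baseline for gain or loss of signal.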

[5] = target: Nuclear respiratory factor 1 (Homo sapiens) (UniProt Q16656); test: ATG_NRF1_CIS: Attagene CIS-FACTORIAL HepG2 Assay for human Nuclear Respiratory Factor 1 (NRF1) Orphan Gene (AID 2282987); conditions: HepG2 NRF1 cis-element reporter, Attagene multiplex; actives raise or lower the signal
Sequence of Nuclear respiratory factor 1 (Homo sapiens) (Q16656 whole entry, looked up): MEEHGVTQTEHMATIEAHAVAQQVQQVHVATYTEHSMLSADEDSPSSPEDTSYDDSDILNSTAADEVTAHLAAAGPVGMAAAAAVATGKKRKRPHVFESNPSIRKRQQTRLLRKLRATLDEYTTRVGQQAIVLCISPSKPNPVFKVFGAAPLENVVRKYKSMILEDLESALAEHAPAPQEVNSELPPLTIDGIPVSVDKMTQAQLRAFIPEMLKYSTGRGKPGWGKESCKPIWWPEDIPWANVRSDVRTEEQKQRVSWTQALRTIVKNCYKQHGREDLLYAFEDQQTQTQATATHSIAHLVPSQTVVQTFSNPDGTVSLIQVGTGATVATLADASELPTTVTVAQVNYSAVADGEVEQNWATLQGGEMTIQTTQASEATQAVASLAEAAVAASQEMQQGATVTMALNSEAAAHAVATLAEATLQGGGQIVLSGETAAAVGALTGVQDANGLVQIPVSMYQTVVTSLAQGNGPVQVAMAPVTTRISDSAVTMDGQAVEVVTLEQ
In short: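 Transcriptional reporter readout, one component of a 52-endpoint multiplexed HepG2 panel. Exposure 24 h; mRNA detected via RT-PCR and fluorescent capillary electrophoresis; fitting in both directions against DMSO.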

[6] = ATG_NFI_CIS: Attagene CIS-FACTORIAL HepG2 Assay for human Nuclear Factor I (NFI) (AID 2282989); conditions: HepG2 cis-regulatory reporter, NFI response element transcription; actives raise or lower the signal
In short: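 Multiplexed cis-reporter system in human HepG2 cells reports native TF activity as reporter mRNA induction 24 h post-dose. Fragments labelled with 6-FAM, HpaI-digested and resolved by capillary electrophoresis; activity fitted both directions versus DMSO.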

[7] = target: Myc proto-oncogene protein (Homo sapiens) (UniProt P01106); test: ATG_Myc_CIS: Attagene CIS-FACTORIAL HepG2 Assay for human Myelocytomatosis (Myc) Proto-Oncogene Transcription Factor (AID 2282990); conditions: HepG2, Attagene cis-reporter transcription factor activity; actives raise or lower the signal
Sequence of Myc proto-oncogene protein (Homo sapiens) (P01106 whole entry, looked up): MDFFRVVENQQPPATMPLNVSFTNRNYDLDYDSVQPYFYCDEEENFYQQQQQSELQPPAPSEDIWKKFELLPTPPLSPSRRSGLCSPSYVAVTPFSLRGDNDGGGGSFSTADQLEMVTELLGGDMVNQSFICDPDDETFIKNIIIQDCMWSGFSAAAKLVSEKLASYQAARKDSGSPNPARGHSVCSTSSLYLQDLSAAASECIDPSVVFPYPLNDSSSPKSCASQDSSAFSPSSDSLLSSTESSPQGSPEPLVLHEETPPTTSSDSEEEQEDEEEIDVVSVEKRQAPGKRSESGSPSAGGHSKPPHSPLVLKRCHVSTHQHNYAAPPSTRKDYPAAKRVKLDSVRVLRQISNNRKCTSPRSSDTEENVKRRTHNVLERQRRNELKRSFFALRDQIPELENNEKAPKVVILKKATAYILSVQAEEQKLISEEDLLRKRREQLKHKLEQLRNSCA
In short: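 DMSO-normalised, bidirectionally fitted reporter mRNA signal. HepG2 cells transfected with cis reporter constructs, treated 24 h; transcripts detected by RT-PCR, 6-FAM primer extension and CE.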

[8] = ATG_NRF2_ARE_CIS: Attagene CIS-FACTORIAL HepG2 Assay for human Nuclear Factor Erythroid 2 Related Factor 2 (NFR2) response to Antioxidant Response Elements (ARE) (AID 2282992); conditions: HepG2 Attagene ARE/NRF2 reporter, transcription factor activity; actives raise or lower the signal;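 as to AC50: reporter mRNA level measured by RT-PCR and capillary electrophoresis fluorescence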
In short: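 HepG2 cells transiently transfected with multiplexed cis-regulated reporter transcription units measure endogenous transcription factor activity. Reporter mRNA at 24 h is quantified by RT-PCR, fluorescent labelling and capillary electrophoresis, with bidirectional fitting relative to DMSO.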

[9] = ATG_Oct_MLP_CIS: Attagene CIS-FACTORIAL HepG2 Assay for human Octamer-Binding Transcription Factor (Oct) (AID 2282993); conditions: HepG2 Attagene cis-factorial Oct reporter, mRNA; actives raise or lower the signal
In short: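 After 24 h compound exposure, transfected HepG2 cells were lysed for total RNA; reporter-specific cDNA was PCR-amplified, fluorescently labelled and sized by capillary electrophoresis. Bidirectional curve fitting used DMSO as baseline.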

[10] = target: Cellular tumor antigen p53 (Homo sapiens) (UniProt P04637); test: ATG_p53_CIS: Attagene CIS-FACTORIAL HepG2 Assay for human p53 Transcription Factor (AID 2282994); conditions: HepG2 p53 cis-element reporter, Attagene mRNA; actives raise or lower the signal
Sequence of Cellular tumor antigen p53 (Homo sapiens) (P04637 whole entry, looked up): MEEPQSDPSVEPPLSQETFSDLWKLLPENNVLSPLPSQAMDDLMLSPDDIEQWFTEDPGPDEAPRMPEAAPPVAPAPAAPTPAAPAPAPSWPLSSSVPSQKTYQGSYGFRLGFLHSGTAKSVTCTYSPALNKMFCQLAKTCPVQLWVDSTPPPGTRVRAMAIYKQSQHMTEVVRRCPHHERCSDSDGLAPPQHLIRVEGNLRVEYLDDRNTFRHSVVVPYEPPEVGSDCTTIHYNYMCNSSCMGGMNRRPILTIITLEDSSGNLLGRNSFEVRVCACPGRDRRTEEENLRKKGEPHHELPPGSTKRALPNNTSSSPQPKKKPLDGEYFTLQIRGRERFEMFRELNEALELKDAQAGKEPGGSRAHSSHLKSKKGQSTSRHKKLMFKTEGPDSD
In short: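 HepG2 cells transiently transfected with multiplexed cis-regulated reporter transcription units read endogenous TF activity. After 24 h compound exposure, reporter mRNA was quantified by RT-PCR, fluorescent labelling, HpaI digestion and capillary electrophoresis; bidirectional fits versus DMSO baseline.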

[11] = BSK_3C_TissueFactor: BioMAP Diversity Plus: 3C Assay for Tissue Factor Biomarker Activity (AID 2282997); conditions: BioMAP 3C HUVEC, tissue factor biomarker readout; actives raise or lower the signal
In short: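 Human vascular primary cells (umbilical vein endothelium) received test chemical; Tissue Factor was determined by ELISA at 24 h, and both gain and loss of signal versus DMSO were fitted.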

[12] = BSK_3C_uPAR: BioMAP Diversity Plus: 3C Assay for Urokinase-type plasminogen activator receptor (uPAR) Biomarker Activity (AID 2282998); conditions: BioMAP 3C HUVEC, uPAR biomarker ELISA; actives raise or lower the signal
In short: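 Values derive from bidirectional curve fitting relative to DMSO, which served as baseline of activity. uPAR was measured by ELISA in human umbilical vein endothelial primary cultures 24 h after compound addition.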

[13] = BSK_3C_VCAM1: BioMAP Diversity Plus: 3C Assay for Vascular cell adhesion molecule 1 (VCAM1) Biomarker Activity (AID 2282999); conditions: BioMAP 3C HUVEC, VCAM1 ELISA, cytokine-stimulated; actives raise or lower the signal
In short: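 Human umbilical vein endothelial cells were dosed with compound for 24 h, after which cell-surface VCAM-1 was quantified by ELISA. Bidirectional curve fitting used DMSO as negative control and activity baseline.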

[14] = BSK_4H_Eotaxin3: BioMAP Diversity Plus: 4H Assay for Eotaxin 3 Biomarker Activity (AID 2283000); conditions: primary human endothelial cells (HUVEC); actives raise or lower the signal;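 also: CCL26 protein level quantified by ELISA in parallel with SRB cytotoxicity check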
In short: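 Readout is Eotaxin-3 (CCL26) level by ELISA in primary human umbilical vein endothelial cells harvested 24 h after chemical exposure; activity fitted in both directions against DMSO control.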

[15] = target: Oxysterols receptor LXR-beta (Homo sapiens) (UniProt P55055); test: ATG_LXRb_TRANS: Attagene TRANS-FACTORIAL HepG2 Assay for human Liver X Receptor beta (LXRb) (AID 2282981; active = hit-call score of the fitted dose curve at least 0.9, where 1 is the maximum); conditions: HepG2 Attagene TRANS GAL4-LXRb reporter, mRNA
Sequence of Oxysterols receptor LXR-beta (Homo sapiens) (P55055 whole entry, looked up, the tested form may be a part): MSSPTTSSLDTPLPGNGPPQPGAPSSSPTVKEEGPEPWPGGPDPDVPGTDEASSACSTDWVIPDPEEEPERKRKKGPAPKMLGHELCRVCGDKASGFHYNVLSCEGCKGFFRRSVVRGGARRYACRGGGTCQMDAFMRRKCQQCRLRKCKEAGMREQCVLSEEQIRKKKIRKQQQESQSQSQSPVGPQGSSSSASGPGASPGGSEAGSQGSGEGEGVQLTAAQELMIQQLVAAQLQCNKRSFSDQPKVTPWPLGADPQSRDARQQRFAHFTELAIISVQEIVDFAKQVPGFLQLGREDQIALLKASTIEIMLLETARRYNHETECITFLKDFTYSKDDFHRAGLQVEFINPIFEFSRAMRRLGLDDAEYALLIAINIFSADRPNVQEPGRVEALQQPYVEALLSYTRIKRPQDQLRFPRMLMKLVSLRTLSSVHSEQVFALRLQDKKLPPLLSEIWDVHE
In short: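 HepG2 cells transiently transfected with multiple reporter transcription units carrying chimeric NR-Gal4 proteins acting on GAL4-UAS reporters; compound exposure 24 h. Reporter mRNA quantified by RT-PCR, 6-FAM labelling, HpaI digestion and capillary electrophoresis; gain of signal versus DMSO.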

[16] = ATG_M_32_TRANS: Attagene TRANS-FACTORIAL HepG2 Assay for M32 Transcription Factor (Internal Marker) (AID 2282984; active = hit-call score of the fitted dose curve at least 0.9, where 1 is the maximum;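 also: transcript level of a background control reporter unit measured by RT-PCR and capillary electrophoresis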); conditions: HepG2 Attagene TRANS M32 internal marker reporter
In short: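 HepG2 cells transiently transfected with multiple GAL4-UAS reporter transcription units, dosed for 24 hours; reporter mRNA quantified by RT-PCR, 6-FAM primer extension, HpaI digestion and capillary electrophoresis. Gain-of-signal fitted versus DMSO baseline; internal background-control marker.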

[17] = ATG_NF_kB_CIS: Attagene CIS-FACTORIAL HepG2 Assay for human Nuclear Factor Kappa B (NF-kB) (AID 2282991); conditions: HepG2 Attagene cis-factorial NF-kB reporter mRNA; actives raise or lower the signal
In short: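 HepG2, transient multi-reporter transfection, cis promoter elements (endogenous TFs). 24 h exposure. Total RNA → RT → PCR → 6-FAM label → HpaI → CE. Gain/loss vs DMSO.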

[18] = target: Hepatocyte nuclear factor 4-alpha (Homo sapiens) (UniProt P41235); test: ATG_HNF4a_TRANS: Attagene TRANS-FACTORIAL HepG2 Assay for human Hepatocyte Nuclear Factor 4 alpha (HNF4a) (AID 2282982; active = hit-call score of the fitted dose curve at least 0.9, where 1 is the maximum); conditions: HepG2 HNF4a transactivation reporter, mRNA readout
Sequence of Hepatocyte nuclear factor 4-alpha (Homo sapiens) (P41235 whole entry, looked up, the tested form may be a part): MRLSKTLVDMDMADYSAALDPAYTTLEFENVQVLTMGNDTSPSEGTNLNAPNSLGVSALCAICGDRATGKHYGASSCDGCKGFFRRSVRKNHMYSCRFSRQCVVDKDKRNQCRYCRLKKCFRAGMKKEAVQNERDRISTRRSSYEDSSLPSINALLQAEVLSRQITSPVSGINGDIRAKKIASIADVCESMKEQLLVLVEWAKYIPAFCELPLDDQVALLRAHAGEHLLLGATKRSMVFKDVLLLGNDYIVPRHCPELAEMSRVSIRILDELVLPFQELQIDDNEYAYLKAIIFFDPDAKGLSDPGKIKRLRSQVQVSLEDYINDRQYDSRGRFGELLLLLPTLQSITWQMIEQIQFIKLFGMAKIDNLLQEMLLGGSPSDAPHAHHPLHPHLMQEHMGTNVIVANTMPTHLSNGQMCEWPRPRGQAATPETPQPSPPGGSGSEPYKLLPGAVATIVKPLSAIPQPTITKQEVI
In short: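 HepG2 cells transiently transfected with multiplexed GAL4-UAS reporter units responsive to chimeric NR-GAL4 proteins; compound exposure 24 h. Reporter mRNA quantified by RT-PCR, 6-FAM labelling, HpaI digestion and capillary electrophoresis; gain of signal versus DMSO baseline.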

[19] = target: Nuclear receptor subfamily 4 group A member 2 (Homo sapiens) (UniProt P43354); test: ATG_NURR1_TRANS: Attagene TRANS-FACTORIAL HepG2 Assay for human Nuclear Receptor Related Protein 1 (NURR1) (AID 2282985; active = hit-call score of the fitted dose curve at least 0.9, where 1 is the maximum); conditions: HepG2 Attagene TRANS reporter, mRNA readout
Sequence of Nuclear receptor subfamily 4 group A member 2 (Homo sapiens) (P43354 whole entry, looked up, the tested form may be a part): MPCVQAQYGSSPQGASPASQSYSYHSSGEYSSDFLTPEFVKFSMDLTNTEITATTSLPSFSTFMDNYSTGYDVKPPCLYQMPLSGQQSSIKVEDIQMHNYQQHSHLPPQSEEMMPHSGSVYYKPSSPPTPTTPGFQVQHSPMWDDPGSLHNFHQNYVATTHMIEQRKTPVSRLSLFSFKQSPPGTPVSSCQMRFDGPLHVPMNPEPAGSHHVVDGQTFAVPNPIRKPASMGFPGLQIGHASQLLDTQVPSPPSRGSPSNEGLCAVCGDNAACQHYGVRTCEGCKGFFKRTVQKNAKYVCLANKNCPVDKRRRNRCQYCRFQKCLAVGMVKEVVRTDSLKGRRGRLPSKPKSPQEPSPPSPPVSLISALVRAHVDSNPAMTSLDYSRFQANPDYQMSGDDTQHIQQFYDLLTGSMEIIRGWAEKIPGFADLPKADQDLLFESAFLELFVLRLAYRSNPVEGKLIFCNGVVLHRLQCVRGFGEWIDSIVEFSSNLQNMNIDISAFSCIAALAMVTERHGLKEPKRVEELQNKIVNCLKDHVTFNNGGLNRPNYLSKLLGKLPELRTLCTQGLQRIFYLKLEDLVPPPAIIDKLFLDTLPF
In short: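 HepG2 cells transiently transfected with GAL4-UAS reporter units and chimeric NR-Gal4 constructs; chemical exposure 24 h. Reporter mRNA quantified by RT-PCR, fluorescent labelling and capillary electrophoresis; gain of signal fitted relative to DMSO baseline.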

Measured: AC50

O=C=NC1CCC(CC2CCC(N=C=O)CC2)CC1 (stereo not drawn)
active: [7] 100 µM | [9] 61.8 µM | [11] 3.97 µM
not listed: [15] | [16] | [17] | [18] | [19]
inactive: all other assays above

C/C=C(\C)C(=O)OCc1ccccc1
not listed: [2] | [6] | [11] | [12] | [13] | [14] | [18] | [19]
inactive: all other assays above

CCC(C)CCCC(C)(C)O (stereo not drawn)
not listed: [3] | [11] | [12] | [13] | [14] | [15] | [18] | [19]
inactive: all other assays above

CCCCOCCOCCSC#N
inactive: [1] | [15] | [18] | [3] | [5] | [6] | [7] | [17] | [9] | [10]
active: [8] 16.7 µM

O=Cc1ccc(F)cc1
not listed: [2] | [11] | [12] | [13] | [14] | [16] | [17] | [18]
inactive: all other assays above

CC(=O)C(C)=O
active: [8] 37.4 µM
not listed: [2] | [11] | [12] | [13] | [14] | [16]
inactive: all other assays above

NC(N)=NC(=O)c1nc(Cl)c(N)nc1N
active: [8] 62.6 µM
not listed: [2] | [11] | [12] | [13] | [14] | [18]
inactive: all other assays above

COc1ccnc(CS(=O)c2nc3cc(OC(F)F)ccc3[nH]2)c1OC (stereo not drawn)
active: [8] 59.4 µM
inactive: [1] | [15] | [3] | [5] | [6] | [7] | [9]

CCCCN
not listed: [2] | [3] | [11] | [12] | [13] | [14] | [16]
inactive: all other assays above

O=CCCc1ccccc1
active: [8] 38 µM
inactive: [1] | [2] | [3] | [16] | [4] | [5] | [6] | [7] | [17] | [9]

C=CC(=O)OCC(O)COc1ccccc1 (stereo not drawn)
active: [17] 55.7 µM | [8] 26.2 µM
not listed: [2] | [11] | [12] | [13] | [14] | [16]
inactive: all other assays above
